Results filed as inconclusive are left out. Active and inactive are the calls of the source. Calls follow the shape of the dose curve; as a rule, active = well fitted inhibition curve with a large enough effect; inconclusive = small, poorly fitted or top-dose-only effect; inactive = no such curve, though single readings can be large or run the other way.
Test: BET inhibitor-based combinations targeting novel dependencies in MECOM-rearranged (r) AML: OCI-AML3 cell line (AID 2202232); also: nearly all actives have a fitted effect of over 35% in size
Details: CellTiter-Glo luminescence, 48 h; Potency: OCI-AML3 viability; series mostly up to 46 µM
Method in brief: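 Here, 11-point titrations of each agent were applied to 500 seeded cells and incubated 48 hr; CellTiter-Glo signal, scaled against DMSO and empty wells, was integrated as AUC, then Z-scored within the individual line.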
With `CC(=O)O/N=C1\C(=O)N(Cc2cc(Cl)ccc2Cl)c2ccc(Cl)cc21` the Potency was 13.2 µM (active). In the case of `NC(=O)c1cc(F)cc2c1C(=O)N(C1CCN(C3CCC(F)(F)CC3)CC1)C2`, the Potency is reported as “inactive”. For `CN1N=C(N)c2cn([C@@H]3O[C@H](COP(=O)(O)O)[C@@H](O)[C@@H]3O)c3ncnc1c23`, the Potency was 1.32 µM (active). With `O=C(NO)c1cnc(NC2(c3ccccc3)CC2)nc1` the Potency was 5.9 µM (active). For `C=CC(=O)N1CC[C@@H](Oc2nc(Nc3ccc(N4CCC(N5CCN(C)CC5)CC4)cc3)c(C(N)=O)nc2CC)C1`, the Potency was 4.56 µM (active). With `C=CC(=O)Nc1cccc(Oc2nc(Nc3ccc(N4CCN(C)CC4)c(F)c3)nc3[nH]ccc23)c1` the Potency was 8.33 µM (active). For `O=C(/C=C/c1ccc(CN(CCO)CCc2c[nH]c3ccccc23)cc1)NO`, the Potency was 0.132 µM (active). With `Cc1oc(=O)oc1CN1CCN(c2cc3c(cc2F)c(=O)c(C(=O)O)c2n3C(C)S2)CC1` (stereo unspecified) the Potency was “inactive”. For `COc1cc2c3c(n(CCCn4ccnc4)c(=O)c2cc1OC)-c1cc2c(cc1C3=O)OCO2`, the Potency was 0.0372 µM (active). With `O=C(/C=C/c1cccnc1)NCCCCC1CCN(C(=O)c2ccccc2)CC1` the Potency was 0.0042 µM (active). For `CN[C@@H]1[C@@H](O)[C@@H](O[C@@H]2[C@@H](O)[C@H](O[C@H]3O[C@H](CN)[C@@H](O)[C@H](O)[C@H]3O)[C@@H](N)C[C@H]2NC(=O)C(O)CN)OC[C@]1(C)O` (stereo partly specified), the Potency was “inactive”. In the case of `Cc1[nH]nc2ncc(C(=O)N3CCC[C@H]3c3ccc(Cl)cc3)cc12`, the Potency is reported as “inactive”. With `CCCCC[C@H](O)/C=C/[C@H]1[C@H](O)CC(=O)[C@@H]1CCCCCCC(=O)O` the Potency was 9.34 µM (active). In the case of `COc1ccnc(CS(=O)c2nc3ccc(OC(F)F)cc3[nH]2)c1OC` (stereo unspecified), the Potency is reported as 23.5 µM (active). In the case of `CC(=O)N[C@H]1CSSC[C@@H](C(N)=O)NC(=O)[C@H](C(C)C)NC(=O)[C@H](C)NC(=O)[C@H](Cc2cnc[nH]2)NC1=O`, the Potency is reported as “inactive”. In the case of `N[C@@H]1CN(c2c(F)cc3c(=O)c(C(=O)O)cn([C@@H]4C[C@@H]4F)c3c2Cl)CC12CC2`, the Potency is reported as “inactive”. With `CN1C(=O)[C@@H](NC(=O)c2cc(Cc3ccccc3)on2)COc2ccccc21` the Potency was “inactive”. With `C[C@@H](O[C@H]1OCCN(Cc2n[nH]c(=O)[nH]2)[C@@H]1c1ccc(F)cc1)c1cc(C(F)(F)F)cc(C(F)(F)F)c1` the Potency was 18.6 µM (active). With `COc1ncc(Nc2ncc(C(C)N3CCN(S(C)(=O)=O)CC3)cc2-c2nc(C)nc(N)n2)cc1F` (stereo unspecified) the Potency was 0.662 µM (active). For `CC(=O)CC(c1ccccc1)c1c(O)c2ccccc2oc1=O` (stereo unspecified), the Potency was “inactive”. For `CC(C)n1c(=O)cc(N[C@@H](C)c2ccccc2)[nH]c1=O`, the Potency was “inactive”. For `OCCn1cc(-c2ccc3c(c2)CC/C3=N\O)c(-c2ccncc2)n1`, the Potency was 2.35 µM (active). For `Cc1cc(C)c2c(c1)[C@@H](N(Cc1cc(C(F)(F)F)cc(C(F)(F)F)c1)c1nnn(C)n1)CCCN2CC1CCC(C(=O)O)CC1` (stereo partly specified), the Potency was 8.33 µM (active). For `Clc1ccc(CCC(Cn2ccnc2)Sc2c(Cl)cccc2Cl)cc1` (stereo unspecified), the Potency was “inactive”. In the case of `Cc1ccc(C2=Nc3ccc(Cl)cc3OC2)cc1`, the Potency is reported as 10.5 µM (active). For `O=C(O)CNC(=O)c1nc(Cl)c2ccccc2c1O`, the Potency was “inactive”. For `CNS(=O)(=O)Nc1nccc(Cc2c(C)c3ccc(Oc4ncccn4)cc3oc2=O)c1F`, the Potency was 0.0332 µM (active). With `C/C(=N\NC(=O)c1cccc(S(=O)(=O)N2CCOCC2)c1)c1cc(Cl)ccc1O` the Potency was 1.86 µM (active). With `C#CCN(C)CC1=Cc2ccccc2Oc2ccccc21` the Potency was “inactive”. For `O=C(Cc1ccccc1)Nc1nnc(CCSCCc2nnc(NC(=O)Cc3ccccc3)s2)s1`, the Potency was 0.468 µM (active). In the case of `CS[C@H]1SC[C@@H]2C(=O)N(C)[C@H](C(C)C)C(=O)OC[C@H](NC(=O)c3cnc4ccccc4n3)C(=O)N[C@H](C)C(=O)N(C)[C@H]1C(=O)N(C)[C@H](C(C)C)C(=O)OC[C@H](NC(=O)c1cnc3ccccc3n1)C(=O)N[C@H](C)C(=O)N2C`, the Potency is reported as 0.0047 µM (active). For `c1ccc(-c2nn3c(c2-c2ccnc4cc(OCCN5CCOCC5)ccc24)CCC3)nc1`, the Potency was “inactive”. For `C[C@H](NC(=O)/C(C#N)=C/c1cccc(Br)n1)c1ccccc1`, the Potency was 4.68 µM (active). In the case of `CN1CCN(CCCNc2ncc(Cl)c(-c3cc4c(C(=O)NC5CC5)cccc4s3)n2)CC1`, the Potency is reported as “inactive”. With `O=C1CC(c2c[nH]c3ccc(F)cc23)C(=O)N1` (stereo unspecified) the Potency was “inactive”. In the case of `CNC(=O)[C@H](Cc1c[nH]c2ccccc12)NC(=O)[C@@H](CC(=O)NO)CC(C)C`, the Potency is reported as “inactive”.

Source: PubChem BioAssay (NCATS)
Potency is read from the fitted curve at half-maximal effect.
